From PubChem BioAssay AID1851 (National Center for Advancing Translational Sciences (NCATS), 2009)
Where “and” joins values, the source holds several entries; their conditions need not be identical. Equal entries are not always repeated. Hit rate of the full screen: of about 16,000 compounds, about 2,600 (16%) were called active. Another 20% or so got no clear call; they are omitted. Calls come from the whole dose curve; as a rule, active = well fitted curve in the direction sought with a large enough effect; inconclusive = small, poorly fitted or top-dose-only effect, or effect the other way; inactive = no such curve, though single readings can be large or run the other way. The list is a sample of the results.

Each compound was assayed against Cytochrome P450 2D6 (Homo sapiens) (UniProt P10635) (assay: Cytochrome panel assay with activity outcomes). Conditions: recombinant CYP, pro-luciferin dealkylation, luminescence, p450-cyp2d6; series mostly up to 57.1 µM; activity, negative = inhibition: at the top concentration.
% is set by controls: 0 for no effect and ±100 for the full control effect.

Sequence of Cytochrome P450 2D6 (Homo sapiens) (P10635 whole entry, looked up): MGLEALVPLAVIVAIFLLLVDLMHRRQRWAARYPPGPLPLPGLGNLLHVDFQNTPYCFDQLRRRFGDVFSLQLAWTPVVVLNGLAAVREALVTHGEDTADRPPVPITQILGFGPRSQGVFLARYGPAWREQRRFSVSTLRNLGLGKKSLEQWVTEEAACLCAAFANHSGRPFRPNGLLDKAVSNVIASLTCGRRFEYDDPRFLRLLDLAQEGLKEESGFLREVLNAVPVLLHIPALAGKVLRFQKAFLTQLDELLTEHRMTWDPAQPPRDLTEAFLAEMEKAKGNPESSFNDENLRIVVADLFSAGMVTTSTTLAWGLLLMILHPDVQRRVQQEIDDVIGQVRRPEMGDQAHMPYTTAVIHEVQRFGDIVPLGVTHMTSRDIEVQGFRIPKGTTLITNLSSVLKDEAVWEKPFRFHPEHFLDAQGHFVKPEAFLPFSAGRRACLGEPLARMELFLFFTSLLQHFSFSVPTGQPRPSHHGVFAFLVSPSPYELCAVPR

activity, negative = inhibition, inactive:
N[C@H](C(=O)O)[C@@H](O)c1cnc[nH]1 10.8% [at 11.4 µM]
c1ccc(CCc2nc(-c3ccccc3)no2)cc1 -18.9%
N#Cc1cc(-c2ccc(Cl)cc2)cnc1Sc1ccccc1 0.543%
O=S(=O)(c1ccccc1)c1cnc(-c2cccnc2)nc1-c1ccc(Cl)cc1Cl -28%
COc1ccc(CSC2=C(C#N)C(=O)NC3(CCCCC3)S2)cc1 -3.33% [at 11.4 µM]
c1ccc(-c2csc3ncn4cnnc4c23)cc1 16.6%
COc1ccccc1CCn1c(=O)c(-c2cc(F)cc(F)c2)nc2cncnc21 -11.2%
NC(=O)CSc1nc2sc(-c3ccccc3)cc2c(=O)n1N -10.4%
CC(C)Cn1c(-c2nn(C)cc2Cl)n[nH]c1=S -6.99%
O=C(O)CC/C=C\CC[C@H]1[C@@H](N2CCCCC2)[C@@H](O)C[C@@H]1OCc1ccc(-c2ccccc2)cc1 10.6%
N#CCCn1c(=O)c(-c2ccc(F)cc2)nc2cnc(N3CCOCC3)nc21 3.46%
CCCCn1nc2cc(C(=O)NCc3ccc(C(F)(F)F)cc3C(F)(F)F)ccc2c1OCC -27.7%
O=C(O)CCSCc1ccccc1 -5.23% [at 11.4 µM]
Clc1ccc2c(c1)C=Nc1c(NCc3ccccc3)ncnc1O2 -0.537%
COc1ccc(-n2c(=O)c(-c3ccc(F)cc3)nc3cnc(OC)nc32)cc1 2.35%
CN(C)Cc1cc(C(C)(C)C)ccc1-c1ccc(C(C)(C)C)cc1CN(C)C 4.2% [at 11.4 µM]
C#CCn1c(=O)c2c(ncn2C)n(C)c1=O -6.36%
CC(=O)N=c1sc(S(N)(=O)=O)nn1C -0.218% [at 25.6 µM]
CCC1CC(CSc2ncn[nH]2)OC1=O (centres undefined) 22.7%
COc1ccc(OC)c2[nH]c(=O)c(CCNS(=O)(=O)c3ccccc3)cc12 7.03%
O=C(Nc1cnn(Cc2ccc(Cl)cc2)c1)c1ccc([N+](=O)[O-])cc1 -21.1%
Fc1ccc2nc(Nc3nc4c(s3)CCCC4)sc2c1 -30%
COc1cc(/C=C(\C#N)C(=O)c2ccc(O)c(O)c2)cc(I)c1O -8.81%
CN(C)c1ccc(/C=C2/C(=O)Nc3ccccc32)cc1 -1.67%
CC1=C(CC(=O)O)c2cc(F)ccc2/C1=C\c1ccc(S(C)(=O)=O)cc1 8.35%
CCCn1c(=O)c2[nH]c(-c3ccc(OCC(=O)NCCN)cc3)nc2n(CCC)c1=O -3.55%
CCn1c(C)cc(/C=C2\NC(=O)N(Cc3ccc(Cl)cc3)C2=O)c1C 4.67%
CC[C@H](C)C(=O)O[C@@H]1C[C@H](C)C=C2C=C[C@H](C)[C@@H](CC[C@H]3C[C@@H](O)CC(=O)O3)[C@H]21 -10.6% [at 25.6 µM]
Cc1ccc(-n2c(-c3ccccc3)cc(=O)nc2C)cc1 32.4%
Cc1ccnc2nc(C(=O)OCC(=O)Nc3ccc4c(c3)OC(F)(F)O4)nn12 -21.3%
O=[N+]([O-])c1ccc(/C=N/Nc2cc(Cl)nc(-c3ccccc3)n2)cc1 1.15%
O=C1CCCC=C1[C@@H](O)CCOC(c1ccccc1)(c1ccccc1)c1ccccc1 -20.1% [at 11.4 µM]
N#CC(c1ccc(Cl)cc1)c1nc2ccccc2nc1C(F)(F)F (centres undefined) -19.3%
Nc1ccccc1CCCC(=O)O -8.09% [at 11.4 µM]
CN1CCN(c2ncnc3ccc(-c4ccccc4C#N)cc23)CC1 -6.68%
O=C(c1cccc(F)c1)N1CCC2(CCCN(c3ccc(-c4ccccc4)cc3)C2)CC1 3.09%
Cc1nc2cnc(N(C)C)nc2n(CCC#N)c1=O 1%
CC1CCCC(C)N1C(=O)C1CC(c2ccc(F)cc2)=NO1 (centres undefined) -5.48%
COc1ccc(C2C(C#N)=C(N)N(Nc3ccccc3)C3=C2C(=O)CC(C)(C)C3)cc1C (centres undefined) -20%
CC(O)(CS(=O)(=O)Cc1ccccc1Cl)C(=O)Nc1cccc(C(F)(F)F)c1 (centres undefined) -19.7%
O=C(O)[C@H]1[C@H](C(=O)O)[C@H](C(=O)O)C[C@@H]1C(=O)O -4.27% [at 11.4 µM]
N#Cc1c[nH]n2c(=O)c3c(nc12)CCCC3 -1.42%
Cc1nnc(C)n1/N=C/c1ccc(-c2ccccc2)cc1 -3.23%
CN(NC(=O)NN)c1ncc(C(F)(F)F)cc1Cl -8.29%
CCOC(=O)c1sc2nc3c(cc2c1N)COC(C)(CC)C3 (centres undefined) -25.5%
COc1ccc(NC(=O)CSc2nncn2C)c([N+](=O)[O-])c1 -8.81%
COc1cccc(OC)c1C(=O)Nc1cc(C)on1 -25.9%
O=C1OC(OC2CCCCC2)(c2ccccc2)c2ccccc21 (centres undefined) 0.0819%
Cc1ccccc1C(=O)N1CCN(c2ccc([N+](=O)[O-])c(N3CCOCC3)c2)CC1 -1%
Oc1ccc(/C=N/NC(=S)NCc2ccco2)cc1 2.33%
C/C(CCN1CCCc2nc(C)c(C)cc21)=N\O[C@@H](C)CN1CCCCc2nc(C)c(C)cc21 -11.7% [at 11.4 µM]
O=C(N/N=C/c1ccc(Cl)cc1Cl)Nc1ccccc1 11%
CCOC(=O)Nc1ccc2c(c1)N(C(=O)CCN1CCN(C)CC1)c1ccccc1S2 -21.6%
Cn1cc(C(=O)c2cccc(Cl)c2Cl)cc1C(=O)O 0.979%
Cc1ccc(/C=C/c2ccc(=O)n(Cc3ccc(Cl)cc3Cl)n2)cc1 7.32%
CC(C)=CCC/C(C)=C/CO/N=C1/C[C@@H](O)[C@@H](O)[C@@H]2[C@@H]3C(=O)N(C4CCCCC4)C(=O)[C@H]3CC[C@@H]12 2.55% [at 11.4 µM]
CCN1C(=O)[C@H]2[C@H]3[C@H](O)[C@H](O)C/C(=N/OC[C@@H](O)COCc4ccco4)[C@@H]3CC[C@@H]2C1=O 19.4% [at 11.4 µM] and 13.7% [at 11.4 µM]
CS(=O)(=O)N1CCC2(CCN(Cc3nccs3)CC2)CC1 7.26%
Cc1cccc(C(=O)NCN2CCN(c3ccccc3C#N)CC2)c1 -0.838%
Cn1cccc1C(=O)C(=O)Nc1cccc(Cl)c1Cl -11.4%
O=C(CCN1C(=O)C2C3C=CC(C3)C2C1=O)N1CCN(c2cccc(Cl)c2)CC1 (centres undefined) -26.2%
CC(C)C(NC(=O)OCc1ccccc1)C(=O)O (centres undefined) 23.6%
C[C@@](N)(Cc1c[nH]c2ccccc12)C(=O)O 5.35% [at 11.4 µM]
S=c1[nH]nc(CSCc2ccccc2Cl)n1-c1ccccc1 -16.7%
Cc1nn2c(C)nc3sc4c(c3c2nc1=O)CC(C)(C)OC4 -14%
COc1ccc2sc3ccccc3c(=O)c2c1OC -15.6%
COC(=O)c1c(C)[nH]c(O)c1C=Nc1ccc(C(C)C)cc1 -5.18%
Cc1ccc(C(C2C(=O)CC(C)(C)CC2=O)C2C(=O)CC(C)(C)CC2=O)s1 2.33%
O=c1c(-c2cccc(Cl)c2)nc2cncnc2n1C1CC1 -3.44%
CC(=O)OCCNC(=O)c1cccnc1 3.52%
N#CCCn1c(=O)c(CCc2ccccc2)nc2cnc(Oc3ccccc3)nc21 -1.17%
CN(C)c1cc(-c2cccc(NS(C)(=O)=O)c2)ncn1 -1.1%
Fc1ccc(N2CCN(c3ccc4c(C(F)(F)F)cc(C(F)(F)F)nc4n3)CC2)cc1 -0.372%

AC50, active:
Cc1cc(C)n(-c2nc(SCCN(C)C)c3c4c(sc3n2)CCCC4)n1 0.794 µM
N[C@@H](C(=O)O)c1ccc(P(=O)(O)O)cc1 25.1 µM
O=C(c1cc(C(F)(F)F)cc(C(F)(F)F)c1)N1CCC2(CC1)CCN(c1ccncc1)CC2 15.8 µM
CCCCCCCCCCCCCCCC[N+](C)(C)CCN(Cc1ccc(OC)cc1)c1ncccn1 12.6 µM
COc1ccc(C(=O)N/N=C2/SCC(=O)N2Cc2ccc3c(c2)OCO3)cc1OC 15.8 µM
CC(C)CC(C(=O)NCC1CCCO1)N(C(=O)Cn1nnc(-c2ccc(F)cc2)n1)c1cccc(C(F)(F)F)c1 (centres undefined) 12.6 µM
O=C(NCCN1CCCCC1)c1ccc(I)cc1 10 µM
N#Cc1ccc(C(c2nnnn2Cc2ccccc2)N2CCCC2)cc1 (centres undefined) 7.94 µM
c1ccc(C[C@@H](Nc2cccnc2)c2ccccc2)cc1 1 µM
COc1ccc(CNCCc2ccccc2)cc1OCC(N)=O 0.398 µM
NS(=O)(=O)c1ccc(NCc2ccccc2OCc2ccccc2F)cc1 15.8 µM
CN(C)Cc1ccccc1-c1cc(-n2ccnc2)ncn1 2.51 µM
CCN(CCO)Cc1csc2cccc(Br)c12 15.8 µM
c1ccc2c(Nc3ccncc3)nc(-c3ccc4c(c3)OCO4)nc2c1 20 µM
CCNc1ncc2ncc(=O)n(Cc3cccs3)c2n1 12.6 µM
CC(=O)NCCNc1ncnc2ccc(-c3ccccc3C(F)(F)F)cc12 20 µM
CCn1c(SCC(=O)c2ccc(OC)cc2)nnc1C1CC1 14.1 µM
OC(Cc1nc2ccccc2[nH]1)c1ccccc1Cl (centres undefined) 1.12 µM

AC50, inactive:
Nc1nc(-c2ccccc2)cc(-c2ccccc2O)n1
O=C(N1CCOCC1)N1CCN(c2ccccc2)CC1
CC(C)(C)c1ccc(OCC(=O)NNC(=O)CCc2ccccc2)cc1
